Binding signal data for one sequence are collected here from article PMC7862700, “An all-to-all approach to the identification of sequence-specific readers for epigenetic DNA modifications on cytosine”.

Common to all, as to experiment: DAPPL (digital affinity profiling via proximity ligation, sequencing); 10 mM Tris-HCl pH 7.5, 50 mM NaCl, 1 mM DTT, 4% glycerol, room temperature, 30 min; GST-TFs on glutathione beads, 16-mer random dsDNA library, 0.1% formaldehyde crosslink after washing; high values mean tight binding
Assay [1] has as its target T1, FLI1 (Homo sapiens, UniProt Q01543 1-452).
T1 sequence: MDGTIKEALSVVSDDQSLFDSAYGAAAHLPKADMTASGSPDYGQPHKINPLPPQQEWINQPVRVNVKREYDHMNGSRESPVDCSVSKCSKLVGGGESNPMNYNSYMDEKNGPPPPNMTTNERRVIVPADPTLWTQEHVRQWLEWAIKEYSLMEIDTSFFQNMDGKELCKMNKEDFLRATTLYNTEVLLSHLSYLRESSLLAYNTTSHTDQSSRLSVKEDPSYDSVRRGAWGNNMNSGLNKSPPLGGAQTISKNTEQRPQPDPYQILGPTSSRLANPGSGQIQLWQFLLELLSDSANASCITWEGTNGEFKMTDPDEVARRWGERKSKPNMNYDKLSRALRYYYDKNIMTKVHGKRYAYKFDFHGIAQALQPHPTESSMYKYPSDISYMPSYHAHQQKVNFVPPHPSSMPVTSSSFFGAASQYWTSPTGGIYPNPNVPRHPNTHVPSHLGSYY
The following applies: protein: recombinant; tags: N-terminal GST; dsDNA, one strand shown. The method, boiled down:
(§1)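 Beads coated with glutathione captured GST-fused human transcription factors that had been expressed in yeast, and the factors were then given DNA barcodes and pooled with a tag-only sample. The pools were incubated with 200 nmole of a random double-stranded 16-mer DNA library in Tris/NaCl/DTT/glycerol buffer for 30 min at room temperature, washed, crosslinked with 0.1% formaldehyde and proximity-ligated with BsaI/T4 ligase at 37 °C for 1 h. PCR amplification and Illumina NextSeq500 sequencing came last. Binding signal is each hexamer's read frequency for a factor divided by its frequency for the tag-only sample.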

Assay [2] addresses T2, ELK1 (Homo sapiens, UniProt P19419 1-428).
T2 sequence: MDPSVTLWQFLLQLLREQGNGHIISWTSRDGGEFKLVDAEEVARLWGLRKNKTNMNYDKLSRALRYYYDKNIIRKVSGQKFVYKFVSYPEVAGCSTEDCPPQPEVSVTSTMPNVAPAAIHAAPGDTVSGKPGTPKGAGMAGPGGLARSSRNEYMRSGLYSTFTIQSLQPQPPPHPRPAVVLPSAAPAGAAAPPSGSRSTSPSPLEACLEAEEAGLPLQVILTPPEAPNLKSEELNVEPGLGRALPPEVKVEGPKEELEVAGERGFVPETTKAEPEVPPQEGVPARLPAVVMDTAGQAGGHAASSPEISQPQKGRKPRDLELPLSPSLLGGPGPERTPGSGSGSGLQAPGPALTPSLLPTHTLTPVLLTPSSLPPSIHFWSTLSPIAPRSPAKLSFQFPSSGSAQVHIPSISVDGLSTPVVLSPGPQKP
Particulars: protein: recombinant; tags: N-terminal GST; dsDNA, one strand shown. In a few lines: as §1

For assay [3], the target named is T3, GABPA (Homo sapiens, UniProt Q06546 1-454).
T3 sequence: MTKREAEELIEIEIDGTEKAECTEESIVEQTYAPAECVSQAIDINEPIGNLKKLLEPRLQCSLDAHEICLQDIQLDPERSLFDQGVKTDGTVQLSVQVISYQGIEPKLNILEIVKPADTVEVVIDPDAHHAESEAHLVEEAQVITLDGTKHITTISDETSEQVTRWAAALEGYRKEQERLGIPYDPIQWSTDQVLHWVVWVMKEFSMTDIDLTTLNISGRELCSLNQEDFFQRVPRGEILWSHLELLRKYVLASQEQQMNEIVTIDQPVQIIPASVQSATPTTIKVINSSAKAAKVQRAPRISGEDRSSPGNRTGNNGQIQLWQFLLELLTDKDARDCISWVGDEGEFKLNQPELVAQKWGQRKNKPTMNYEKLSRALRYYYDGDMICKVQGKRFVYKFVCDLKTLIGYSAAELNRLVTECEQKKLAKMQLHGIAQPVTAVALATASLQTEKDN
The following applies: protein: recombinant; tags: N-terminal GST; dsDNA, one strand shown. In a few lines: as §1

In assay [4] the target is T4, ERG (Homo sapiens, UniProt P11308 1-479).
T4 sequence: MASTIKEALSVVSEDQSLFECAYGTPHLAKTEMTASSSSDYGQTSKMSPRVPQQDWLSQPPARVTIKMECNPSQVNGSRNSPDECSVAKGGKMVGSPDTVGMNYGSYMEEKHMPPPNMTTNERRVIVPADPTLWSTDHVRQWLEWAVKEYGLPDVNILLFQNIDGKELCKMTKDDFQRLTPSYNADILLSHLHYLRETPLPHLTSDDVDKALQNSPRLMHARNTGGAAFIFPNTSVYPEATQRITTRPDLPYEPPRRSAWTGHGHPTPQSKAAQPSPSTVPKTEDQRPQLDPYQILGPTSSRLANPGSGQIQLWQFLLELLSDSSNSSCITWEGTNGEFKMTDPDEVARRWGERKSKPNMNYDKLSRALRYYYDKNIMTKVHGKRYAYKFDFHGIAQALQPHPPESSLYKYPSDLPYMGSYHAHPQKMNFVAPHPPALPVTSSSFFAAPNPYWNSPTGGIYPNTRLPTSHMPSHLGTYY
The following applies: protein: recombinant; tags: N-terminal GST; dsDNA, one strand shown. In a few lines: as §1

For assay [5], the target named is ELF1 (Homo sapiens, UniProt P32519 1-619). The following applies: protein: recombinant; tags: N-terminal GST; dsDNA, one strand shown. The method, boiled down: as §1
Assay [6] deals with T5, EHF (Homo sapiens, UniProt Q9NZC4 1-300).
T5 sequence: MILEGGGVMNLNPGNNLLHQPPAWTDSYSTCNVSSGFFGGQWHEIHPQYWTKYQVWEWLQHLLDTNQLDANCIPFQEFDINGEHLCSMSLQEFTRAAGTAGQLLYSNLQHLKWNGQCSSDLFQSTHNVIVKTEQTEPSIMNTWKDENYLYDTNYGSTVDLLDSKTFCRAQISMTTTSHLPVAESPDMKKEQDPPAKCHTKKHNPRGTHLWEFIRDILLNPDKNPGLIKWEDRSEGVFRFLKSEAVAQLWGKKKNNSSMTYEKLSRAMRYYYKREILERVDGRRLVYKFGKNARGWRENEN
Particulars: protein: recombinant; tags: N-terminal GST; dsDNA, one strand shown. The method, boiled down:
as §1

In assay [7] the target is SPI1 (Homo sapiens, UniProt P17947 1-270). The following applies: protein: recombinant; tags: N-terminal GST; dsDNA, one strand shown. The method, boiled down: as §1
The target of assay [8] is SPIB (Homo sapiens, UniProt Q01892 1-262). Particulars: protein: recombinant; tags: N-terminal GST; dsDNA, one strand shown. The method, boiled down:
as §1

Assay [9] concerns the target T6, ELK3 (Homo sapiens, UniProt P41970 1-407).
T6 sequence: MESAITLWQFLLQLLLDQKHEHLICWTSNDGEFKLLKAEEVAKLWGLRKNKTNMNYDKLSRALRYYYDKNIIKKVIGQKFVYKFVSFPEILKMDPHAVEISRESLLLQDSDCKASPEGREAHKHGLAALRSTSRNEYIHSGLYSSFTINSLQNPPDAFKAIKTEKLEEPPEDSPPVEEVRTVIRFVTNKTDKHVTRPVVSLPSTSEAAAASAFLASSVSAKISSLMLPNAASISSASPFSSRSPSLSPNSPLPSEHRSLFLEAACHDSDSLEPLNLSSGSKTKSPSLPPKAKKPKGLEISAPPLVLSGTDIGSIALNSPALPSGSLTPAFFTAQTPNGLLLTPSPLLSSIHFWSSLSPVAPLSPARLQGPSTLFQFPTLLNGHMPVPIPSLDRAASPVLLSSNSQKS
The following applies: protein: recombinant; tags: N-terminal GST; dsDNA, one strand shown. The method, boiled down: as §1

Assay [10] addresses T7, FEV (Homo sapiens, UniProt Q99581 1-238).
T7 sequence: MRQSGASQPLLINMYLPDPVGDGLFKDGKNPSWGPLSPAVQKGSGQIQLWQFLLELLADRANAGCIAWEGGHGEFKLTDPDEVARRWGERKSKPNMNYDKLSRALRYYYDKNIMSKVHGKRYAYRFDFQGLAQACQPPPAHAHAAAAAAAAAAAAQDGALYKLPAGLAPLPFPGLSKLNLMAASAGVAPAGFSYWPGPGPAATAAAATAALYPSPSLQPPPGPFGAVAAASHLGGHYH
Particulars: protein: recombinant; tags: N-terminal GST; dsDNA, one strand shown. In a few lines:
as §1

Assay [11] has as its target ETV5 (Homo sapiens, UniProt P41161 1-510). The following applies: protein: recombinant; tags: N-terminal GST; dsDNA, one strand shown. The method, boiled down: as §1
Assay [12] concerns the target HSF1 (Homo sapiens, UniProt Q00613 1-529). Particulars: protein: recombinant; tags: N-terminal GST; chain copies: 3; dsDNA, one strand shown. The method, boiled down:
as §1

The target of assay [13] is T8, SPIC (Homo sapiens, UniProt Q8N5J4 1-248).
T8 sequence: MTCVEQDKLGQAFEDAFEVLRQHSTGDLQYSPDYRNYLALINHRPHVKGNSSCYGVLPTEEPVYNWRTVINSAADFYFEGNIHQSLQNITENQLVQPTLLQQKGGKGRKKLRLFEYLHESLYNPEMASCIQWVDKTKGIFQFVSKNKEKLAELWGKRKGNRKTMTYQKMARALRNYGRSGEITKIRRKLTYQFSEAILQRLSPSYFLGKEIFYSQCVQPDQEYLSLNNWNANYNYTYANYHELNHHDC
The following applies: protein: recombinant; tags: N-terminal GST; dsDNA, one strand shown. In a few lines:
as §1

For assay [14], the target named is ELF4 (Homo sapiens, UniProt Q99607 1-663). The following applies: protein: recombinant; tags: N-terminal GST; dsDNA, one strand shown. The method, boiled down: as §1
Assay [15] deals with T9, ELK4 (Homo sapiens, UniProt P28324-2 1-405).
T9 sequence: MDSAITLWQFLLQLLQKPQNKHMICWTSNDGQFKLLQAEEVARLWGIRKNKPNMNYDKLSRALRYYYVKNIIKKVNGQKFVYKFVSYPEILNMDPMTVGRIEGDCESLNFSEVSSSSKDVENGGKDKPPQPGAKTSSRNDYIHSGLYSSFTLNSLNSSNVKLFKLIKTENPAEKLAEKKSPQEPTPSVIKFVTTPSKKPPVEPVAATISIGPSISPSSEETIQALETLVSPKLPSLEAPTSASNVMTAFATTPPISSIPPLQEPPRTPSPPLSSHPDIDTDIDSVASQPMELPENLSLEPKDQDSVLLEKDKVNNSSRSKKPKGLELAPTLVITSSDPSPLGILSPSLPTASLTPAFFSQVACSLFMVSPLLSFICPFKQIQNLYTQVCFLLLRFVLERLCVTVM
Particulars: protein: recombinant; tags: N-terminal GST; dsDNA, one strand shown. The method, boiled down: as §1

Assay [16] has as its target T10, ELF3 (Homo sapiens, UniProt P78545 1-371).
T10 sequence: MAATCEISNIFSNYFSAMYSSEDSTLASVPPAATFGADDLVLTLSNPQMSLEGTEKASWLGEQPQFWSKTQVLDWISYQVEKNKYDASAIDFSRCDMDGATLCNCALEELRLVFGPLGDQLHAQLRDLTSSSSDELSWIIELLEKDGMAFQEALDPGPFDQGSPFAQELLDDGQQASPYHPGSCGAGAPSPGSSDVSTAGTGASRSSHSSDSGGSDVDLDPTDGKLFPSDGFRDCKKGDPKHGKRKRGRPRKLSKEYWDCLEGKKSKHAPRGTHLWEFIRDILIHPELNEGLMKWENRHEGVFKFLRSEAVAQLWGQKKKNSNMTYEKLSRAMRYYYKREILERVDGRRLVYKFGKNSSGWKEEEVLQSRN
The following applies: protein: recombinant; tags: N-terminal GST; dsDNA, one strand shown. The method, boiled down:
as §1

The target in assay [17] is ETV1 (Homo sapiens, UniProt P50549 1-477). The following applies: protein: recombinant; tags: N-terminal GST; dsDNA, one strand shown. The method, boiled down: as §1
Chain of ETV1 (P50549 whole entry): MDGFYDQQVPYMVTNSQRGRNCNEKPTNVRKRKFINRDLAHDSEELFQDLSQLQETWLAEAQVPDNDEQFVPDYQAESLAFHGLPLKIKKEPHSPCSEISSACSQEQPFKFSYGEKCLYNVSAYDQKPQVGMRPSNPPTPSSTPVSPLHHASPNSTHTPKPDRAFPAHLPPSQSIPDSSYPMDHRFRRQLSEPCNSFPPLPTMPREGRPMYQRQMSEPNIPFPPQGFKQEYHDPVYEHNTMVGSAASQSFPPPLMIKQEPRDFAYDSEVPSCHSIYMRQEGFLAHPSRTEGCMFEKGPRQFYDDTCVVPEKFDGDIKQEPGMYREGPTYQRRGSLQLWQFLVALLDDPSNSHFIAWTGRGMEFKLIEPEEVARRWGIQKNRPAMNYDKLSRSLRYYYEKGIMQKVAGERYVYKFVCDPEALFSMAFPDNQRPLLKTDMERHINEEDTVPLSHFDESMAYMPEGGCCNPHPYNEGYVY

Chain of ETV5 (P41161 whole entry): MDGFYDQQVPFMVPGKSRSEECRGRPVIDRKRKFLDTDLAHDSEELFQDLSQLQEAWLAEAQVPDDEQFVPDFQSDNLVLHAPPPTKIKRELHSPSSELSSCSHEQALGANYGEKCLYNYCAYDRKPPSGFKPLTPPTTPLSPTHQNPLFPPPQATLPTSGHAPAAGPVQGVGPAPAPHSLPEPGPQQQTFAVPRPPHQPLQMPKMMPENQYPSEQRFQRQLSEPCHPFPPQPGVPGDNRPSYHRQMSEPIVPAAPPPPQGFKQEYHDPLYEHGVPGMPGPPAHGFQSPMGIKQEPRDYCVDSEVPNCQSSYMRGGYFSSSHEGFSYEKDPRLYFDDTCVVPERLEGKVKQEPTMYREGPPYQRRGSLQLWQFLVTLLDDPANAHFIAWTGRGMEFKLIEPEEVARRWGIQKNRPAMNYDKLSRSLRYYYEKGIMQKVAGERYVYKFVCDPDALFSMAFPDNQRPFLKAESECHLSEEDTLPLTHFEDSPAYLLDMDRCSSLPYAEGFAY
Chain of ELF1 (P32519 whole entry): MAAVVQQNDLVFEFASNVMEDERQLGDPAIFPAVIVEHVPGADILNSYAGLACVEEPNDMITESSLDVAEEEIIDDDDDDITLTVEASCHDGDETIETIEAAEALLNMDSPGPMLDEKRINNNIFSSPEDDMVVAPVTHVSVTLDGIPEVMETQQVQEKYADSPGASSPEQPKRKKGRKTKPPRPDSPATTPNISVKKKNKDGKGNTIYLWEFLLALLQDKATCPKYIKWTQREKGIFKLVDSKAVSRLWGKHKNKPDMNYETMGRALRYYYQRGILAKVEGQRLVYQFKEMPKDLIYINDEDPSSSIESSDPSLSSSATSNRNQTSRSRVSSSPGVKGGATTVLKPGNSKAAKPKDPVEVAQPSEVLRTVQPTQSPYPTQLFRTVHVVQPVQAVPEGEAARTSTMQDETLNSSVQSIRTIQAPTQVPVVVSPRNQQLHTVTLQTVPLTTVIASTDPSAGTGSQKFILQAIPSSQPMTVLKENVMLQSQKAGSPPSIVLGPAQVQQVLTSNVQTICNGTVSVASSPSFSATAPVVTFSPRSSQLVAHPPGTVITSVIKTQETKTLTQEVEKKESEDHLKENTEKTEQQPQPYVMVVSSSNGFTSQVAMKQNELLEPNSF
Chain of SPIB (Q01892 whole entry): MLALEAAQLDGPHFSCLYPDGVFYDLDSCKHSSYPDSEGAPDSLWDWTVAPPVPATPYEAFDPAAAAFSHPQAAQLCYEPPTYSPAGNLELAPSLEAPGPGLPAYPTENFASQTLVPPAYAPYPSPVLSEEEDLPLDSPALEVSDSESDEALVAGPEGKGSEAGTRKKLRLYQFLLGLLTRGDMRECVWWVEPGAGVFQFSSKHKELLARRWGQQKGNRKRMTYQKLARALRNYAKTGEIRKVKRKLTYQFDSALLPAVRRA
Chain of HSF1 (Q00613 whole entry): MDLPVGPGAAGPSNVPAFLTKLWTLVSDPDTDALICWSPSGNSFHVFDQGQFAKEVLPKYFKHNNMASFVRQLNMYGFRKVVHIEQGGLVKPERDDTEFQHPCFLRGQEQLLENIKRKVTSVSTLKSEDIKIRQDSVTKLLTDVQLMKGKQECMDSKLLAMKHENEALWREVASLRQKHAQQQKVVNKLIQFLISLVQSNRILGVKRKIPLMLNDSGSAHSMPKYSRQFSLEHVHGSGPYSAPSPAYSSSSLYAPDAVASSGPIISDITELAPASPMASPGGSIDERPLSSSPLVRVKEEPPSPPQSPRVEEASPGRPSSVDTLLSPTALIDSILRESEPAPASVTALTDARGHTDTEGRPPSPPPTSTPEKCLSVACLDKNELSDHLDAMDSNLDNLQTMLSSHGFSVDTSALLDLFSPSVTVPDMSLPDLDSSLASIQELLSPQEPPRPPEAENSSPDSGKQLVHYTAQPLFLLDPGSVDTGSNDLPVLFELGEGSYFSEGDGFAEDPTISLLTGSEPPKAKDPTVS
Chain of ELF4 (Q99607 whole entry): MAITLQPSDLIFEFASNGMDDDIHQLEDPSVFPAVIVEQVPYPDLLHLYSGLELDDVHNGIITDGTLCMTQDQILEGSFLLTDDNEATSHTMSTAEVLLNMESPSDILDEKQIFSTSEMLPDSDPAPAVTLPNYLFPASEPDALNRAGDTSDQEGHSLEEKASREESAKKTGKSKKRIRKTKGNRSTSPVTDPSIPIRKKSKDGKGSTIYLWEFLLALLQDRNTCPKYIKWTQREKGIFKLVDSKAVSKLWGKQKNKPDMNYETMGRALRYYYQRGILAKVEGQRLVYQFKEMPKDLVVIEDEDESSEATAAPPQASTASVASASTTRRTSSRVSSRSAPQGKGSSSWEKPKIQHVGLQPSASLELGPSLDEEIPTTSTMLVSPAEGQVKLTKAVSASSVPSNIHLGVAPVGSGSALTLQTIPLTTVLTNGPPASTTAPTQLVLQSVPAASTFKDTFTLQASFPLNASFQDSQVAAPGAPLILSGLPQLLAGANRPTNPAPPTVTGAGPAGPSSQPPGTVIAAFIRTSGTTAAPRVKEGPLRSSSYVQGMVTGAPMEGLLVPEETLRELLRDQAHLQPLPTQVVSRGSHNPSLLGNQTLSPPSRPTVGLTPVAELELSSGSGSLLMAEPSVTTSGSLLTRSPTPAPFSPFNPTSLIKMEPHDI

For CCTCGT, the binding signal in [1] was 1.16 fold enrichment (6-mer frequency, TF over GST control); in [2], 1.1 fold enrichment (6-mer frequency, TF over GST control); in [3] it was 1.39 fold enrichment (6-mer frequency, TF over GST control); in [4] it was 1.24 fold enrichment (6-mer frequency, TF over GST control); in [5], 1.3 fold enrichment (6-mer frequency, TF over GST control); in assay [6], 1.18 fold enrichment (6-mer frequency, TF over GST control). Moreover, the binding signal in [7] was 1.31 fold enrichment (6-mer frequency, TF over GST control); in assay [8] it was 1.13 fold enrichment (6-mer frequency, TF over GST control); in assay [9], 1.37 fold enrichment (6-mer frequency, TF over GST control); in assay [10], 1.18 fold enrichment (6-mer frequency, TF over GST control); in assay [11], 1.19 fold enrichment (6-mer frequency, TF over GST control); in assay [12], 1.08 fold enrichment (6-mer frequency, TF over GST control). Also, the binding signal in assay [13] was 1.25 fold enrichment (6-mer frequency, TF over GST control); in assay [14], 1.25 fold enrichment (6-mer frequency, TF over GST control); in [15] it was 1.29 fold enrichment (6-mer frequency, TF over GST control); in [16] it was 1.24 fold enrichment (6-mer frequency, TF over GST control); in assay [17] it was 1.39 fold enrichment (6-mer frequency, TF over GST control).
